# In all, about 1,100 sequences were measured (“thermal melting temperature (Tm) of peptide-HLA complex”: median about 58, lowest 2% from about 42 on). The full list was thinned out, with the lowest values kept by preference.
# Target: HLA-A*02:01
# Assay: thermal melting temperature (Tm) of peptide-HLA complex; higher = more thermostable pHLA complex
# Settings: C1R-A*02:01
# 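Note: lysates heated 10 min at 37–73 °C, complexes pulled down with pan-HLA I antibody, peptide signal by DIA-MS relative to 37 °C, Tm where half the complex is unfolded.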
row,Sequence,thermal melting temperature [°C]
1,FLPDPSALQNL,55
2,SLQEEIAKL,53.4
3,TLFPGKVHSL,55.8
4,SLDTQPKKV,40.4
5,VVWGTVIRV,58.5
6,RLYQGINQL,55.9
7,YLPDIIKDQKA,55.4
8,KLDQVIIHV,60.5
9,QLQGYLRSV,57.7
10,RLDEAFDFV,57
11,NIIPYITNV,51.4
12,TLFPVRLLV,55.8
13,GLIDGRLTI,54
14,TLDEYTTRV,52.2
15,FLMKNSDLYGA,58.4
16,SLMDPNKFLLL,55.1
17,SLLQTLYKV,63.6
18,ALAPAPPQV,62.1

row,Sequence,thermal melting temperature [°C]
1,YIYDKDMEII,57.2
2,GLSTEGIYRV,60.9
3,GMDRYLIYV,60.9
4,SLLDGVVEKL,55.5
5,KLMDPGSLPPL,57.3
6,ALMPVLNQV,58.7
7,RQIEYYFSV,61.3
8,IIMLEALERV,46.6
9,ALSKEGIVAL,59.5
10,ALANGVSRI,55.8
11,TTLEQPPSV,50.3
12,SLAGGLDDMKA,45.1
13,ALLSGLREA,62.6
14,VLQGKLAEV,53.5
15,SLLPEGPPAI,57.8
16,KVLEVTEEFGV,62.6
17,FILANEHNV,40.8
18,HLAIKLEQV,59.5
